Source: PubChem BioAssay
CYP2C9 act: CYP2C9 (human) activation | P11712 | recombinant CYP2C9, luciferin-H conversion, luminescence; stronger effect = higher value; factor 1 = untreated enzyme, 0 = blocked | activation factor at 5 µM | 1.4% of 96,000 active;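 active = activation factor of 2 or more for CYP2C9 at a 5 µM dose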;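 note: 0 = sulfaphenazole-blocked wells and 1 = vehicle-only wells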
CYP2C19 activ: activators of human cytochrome P450 2C19. P33261. recombinant CYP2C19, luciferin-H EGE luminescence; stronger effect = higher value; 0 = fully inhibited enzyme, 1 = untreated enzyme. activation factor at 5 µM. 96,000 tested, under 10 active;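 active = activation factor of at least 2 at 5 µM in the primary screen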;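 note: 0 = wells with 2.5 mM tranylcypromine and 1 = vehicle-only wells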
CYP2C19 inhib: inhibitors of human CYP2C19 | CYP2C19 Supersomes, luciferin-H EGE luminescence, 30 min | 21% of 96,000 active | inhibition, % at 5 µM | P33261;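 active = CYP2C19 inhibition above a set limit at 5 µM in the primary screen, cut at about 50% in these data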;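 note: plate controls were negative control wells for no effect and 2.5 mM tranylcypromine positive control for full effect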
DAT uptake mod: changed human dopamine transporter uptake under cocaine IC80 | LLC-PK1 hDAT cells, [14C]-dopamine uptake with cocaine IC80; actives deviate in either direction | B-score at 10 µM | 1.3% of 110,000 active | AID 449768;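 active = Z score or B-score, a plate-position-corrected score, falls beyond the plate's 99.7% confidence bounds, in either direction; inactive = both scores lie inside the 99.7% bounds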;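 note: scored against the spread of the other compound wells on the same plate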
CYP2C9 inhib: human CYP2C9 inhibition; P11712; CYP2C9 Supersomes, luciferin-H conversion, luminescence; inhibition, % at 5 µM; 20% of 96,000 active; AID 777;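 active = blocking of liver enzyme CYP2C9 beyond about 50% at 5 µM, limit read from the data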
D1 allo mod: allosteric modulators of human D1 dopamine receptor. P21728. 5.9% of 58,000 active. HEK293 D1, CRE-luciferase, dopamine EC30 potentiation; actives deviate in either direction. B-score at 10 µM;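 active = luminescence count or its row- and column-corrected plate score outside the 99.7% band of the plate's sample wells, on either side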
Target sequence (P21728 whole entry, looked up): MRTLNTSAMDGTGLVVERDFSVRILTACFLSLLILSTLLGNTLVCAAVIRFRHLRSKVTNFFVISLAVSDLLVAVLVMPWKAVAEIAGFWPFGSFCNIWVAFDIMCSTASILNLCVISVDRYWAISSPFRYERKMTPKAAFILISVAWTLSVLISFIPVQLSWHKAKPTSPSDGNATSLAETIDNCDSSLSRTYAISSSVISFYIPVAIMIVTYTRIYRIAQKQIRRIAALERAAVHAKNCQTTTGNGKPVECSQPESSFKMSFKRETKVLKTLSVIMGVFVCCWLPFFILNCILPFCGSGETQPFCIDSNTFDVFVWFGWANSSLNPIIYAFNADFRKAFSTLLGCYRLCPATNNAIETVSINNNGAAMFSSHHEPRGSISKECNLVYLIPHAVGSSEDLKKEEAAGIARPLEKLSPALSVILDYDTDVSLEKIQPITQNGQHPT
* marks the source's active call; other numbers are inactive results; · = no result shown. Rows were chosen to be rich in hits. Some 28% of all compounds tested hit in one or more screens of this group.

SMILES	CYP2C9 act	CYP2C19 activ	CYP2C19 inhib	DAT uptake mod	CYP2C9 inhib	D1 allo mod
c1coc(-c2nc(-c3ccco3)c(-c3ccco3)nc2-c2ccco2)c1	0.8	1	4	0.79	17	0.56
CCOC(=O)C1=C(C)N(C)C(=O)NC1c1ccccc1OC (stereo not drawn)	0.9	0.7	28	0.8	14	·
CC(C)COc1ccc(C(=O)OC2CC(C)(C)OCC2CN(C)C)cc1 (stereo not drawn)	0.8	0.9	8	0.11	16	-0.00056
CN1CCN(C(=O)C2CC(c3c(F)cccc3Cl)=NO2)CC1 (stereo not drawn)	2.8*	0.9	6	-0.27	-185	0.31
O=C(CSc1n[nH]c(-c2cccs2)n1)N1CCN(S(=O)(=O)c2ccccc2)CC1	0.5	0.7	32	-0.18	51*	0.21
CCCCCc1nc2ccccc2c(=O)n1N	0.7	0.4	60*	-0.14	31	0.67
CCOC(=O)N1CCN(S(=O)(=O)c2ccc(OC)c(Cl)c2)CC1	1.5	0	98*	-0.76	-46	0.4
CCC(C)N1C(=O)CCC1C(=O)O (stereo not drawn)	1.1	1.2	-18	1.4	-7	·
CN1/C(=C\C(=O)C(F)F)C(C)(C)c2ccccc21	0.5	0.7	34	0.22	53*	-0.68
Cc1nc2ccc3nc(NC(=O)c4ccc5c(c4)OCCO5)sc3c2s1	0.9	1	0	0.73	10	-0.91
CCCCCCn1c(SCCN2CCOCC2)nc2c1c(=O)[nH]c(=O)n2C	·	·	·	0.091	·	·
O=[N+]([O-])c1cc(/C=N/O)ccc1SCc1ccccc1	0.7	0.8	20	0.69	26	·
CCOc1ccccc1NC(=O)c1cc(Cl)ccc1NC(=O)c1ccco1	1	1	-3	-0.17	1	-0.36
CCOc1ccc(N2CC(C(=O)Nc3ncccc3C)CC2=O)cc1 (stereo not drawn)	0.8	1.1	-6	0.41	24	-0.19
CCN(CC)C(=O)C1CCN(S(=O)(=O)c2ccc3oc4ccccc4c3c2)CC1	1.8	0.8	17	2.3*	-75	-1.7
CCN(CC)CCNc1nc2cc(OC)c(OC)cc2c2nc(-c3ccccc3)nn12	1.3	1	-4	-0.57	-25	·
Cc1ccc(-n2c(Cn3nc(C(F)(F)F)cc3C)n[nH]c2=S)cc1	1.1	0.9	8	0.31	-10	·
CCOC(=O)C1=C(C)Nc2ccc(C)cc2S1	0.7	0.3	66*	0.17	31	·
O=C1NC2=C(CCc3ccccc32)C(c2ccc(Br)cc2)N1 (stereo not drawn)	0.5	0.3	65*	-0.47	54*	·
O=C(CCC1CCCC1)Nc1ccc(Br)cn1	0.7	0.7	28	-0.57	27	-0.13
O=C(NCCCCCCNC(=O)C1CCCC1)C1CCCC1	·	·	·	-0.043	·	·
CCCCOc1ccccc1C1NC(=O)NC(C)=C1C(=O)OCc1ccco1 (stereo not drawn)	0.3	0.4	61*	0.19	73*	-0.39
Cc1ccc(S(=O)(=O)N2CCN(CCO)CC2)cc1-c1nnc2c3ccccc3c(C)nn12	·	·	·	-0.52	·	2.7
Cc1nnc(SCC(=O)Nc2c(Cl)cccc2Cl)[nH]c1=O	0.4	1.1	-6	0.28	62*	0.088
COCCOC(=O)C(C#N)c1nc2ccccc2nc1N1CCN(Cc2ccccc2)CC1 (stereo not drawn)	0.1	0.2	80*	0.009	91*	-2
SMILES	CYP2C9 act	CYP2C19 activ	CYP2C19 inhib	DAT uptake mod	CYP2C9 inhib	D1 allo mod
COc1ccc(C(c2nnnn2C2CCCC2)N2CCC(C)CC2)cc1 (stereo not drawn)	0.3	0.2	82*	-3*	69*	1.1
CCOc1ccccc1C1CC(=O)Nc2c1c(=O)n(C)c(=O)n2C (stereo not drawn)	0.5	0.6	45	0.14	46	·
COC(=O)n1c(=O)oc2cc(S(=O)(=O)N3CCCCC3)ccc21	0.7	0.7	35	-0.46	28	-6.8*
COc1cc2cc3c(N)c(C(=O)Nc4sc(C)c(C)c4C#N)sc3nc2cc1OC	0.8	1	4	0.24	18	·
C/C(=N\n1nnnc1Nc1ccccc1)c1ccc(N)cc1	0.8	0.7	27	0.0094	21	-0.81
COc1ccc(C(c2nnnn2C2CCCCC2)N2CCN(c3ccc(OC)cc3)CC2)cc1 (stereo not drawn)	0.1	0.3	72*	0.8	85*	-0.39
CCOc1ccc(NS(=O)(=O)c2ccc(NS(=O)(=O)c3ccccc3)cc2)cc1	0	0.5	55*	0.31	95*	·
COc1ccc(C)cc1S(=O)(=O)N(C)CC(=O)NCc1ccco1	0.5	0.7	27	1.1	51*	-0.046
Cc1cc(C)c(S(=O)(=O)N2CCN=C2c2ccccc2)cc1C	1.5	0.4	60*	-0.0068	-47	·
COc1cc(-c2nnc(SCC(=O)c3cc(C)n(CC4CCCO4)c3C)o2)cc(OC)c1OC (stereo not drawn)	0.8	0.9	14	1.3	20	0.054
CCOC(=O)C1CCCN(Cc2ccccc2C)C1 (stereo not drawn)	1	0.1	88*	0.034	2	-0.5
CCOC(=O)C1C(C#N)=C(N)OC(C)=C1c1ccncc1 (stereo not drawn)	0.1	0.2	80*	-0.29	90*	-0.028
COC(=O)c1ccc(/C=N/n2cnnc2)cc1	0.7	0.5	47	-0.32	29	-0.93
CCC1=CC(c2ccccc2)n2ncnc2N1 (stereo not drawn)	·	·	·	-0.17	·	·
CCOC(=O)C1=C(C)NC(SC(C)=O)=NC1c1ccc(OC(C)=O)c(OC)c1 (stereo not drawn)	0.4	0.1	90*	1.2	62*	-0.067
O=C(CSc1nc(-c2ccccc2)c(-c2ccccc2)[nH]1)N1CCN(S(=O)(=O)c2ccccc2)CC1	0.2	0.1	86*	0.25	80*	·
CCOC(=O)N1CCN(CCC(=O)Nc2ccc(OC)cc2OC)CC1	·	·	·	0.76	·	·
COC(=O)C1=C(C)NC2=C(C(=O)CCC2)C1c1coc2ccccc2c1=O (stereo not drawn)	0.9	0.6	39	0.2	10	-1
CCSc1nc(O)c(C2OC(=O)c3c2ccc(OC)c3OC)c(=O)n1CC (stereo not drawn)	0.8	0.8	15	0.12	18	-1.4
CC(C)CC(=O)Nc1ccc(C(=O)NNC(=O)C(c2ccccc2)c2ccccc2)cc1	0.7	0.8	18	-0.48	29	·
COCCNS(=O)(=O)c1ccc(SC)cc1	1.2	0.7	35	-0.9	-16	-0.48
COCCCn1c(SCc2ccc(OC)cc2)nc2cc(OC)c(OC)cc2c1=N	0.3	0.5	55*	-0.53	72*	·
N#CC1=C(N)Oc2c(oc(CO)cc2=O)C1c1cccs1 (stereo not drawn)	1.2	1.1	-12	0.28	-17	0.27
COc1ccc(N2CCN(CC(=O)Nc3cc(C)on3)CC2)cc1	0.9	1.1	-8	-0.85	8	0.064
O=C(NCc1ccc2c(c1)OCO2)C1CCCN(S(=O)(=O)c2cccnc2)C1 (stereo not drawn)	0.5	1	-2	0.29	50	-0.034
SMILES	CYP2C9 act	CYP2C19 activ	CYP2C19 inhib	DAT uptake mod	CYP2C9 inhib	D1 allo mod
Cc1cc(C)n(CC(O)Cn2c3ccc(Br)cc3c3cc(Br)ccc32)c(=O)n1 (stereo not drawn)	0.3	0.7	31	1.6	69*	·
CCCCCCn1c(SCCOC)nc2c1c(=O)[nH]c(=O)n2C	·	·	·	-0.34	·	9.4*
CCOC(=O)/C(C(C)=O)=C1\OC(=O)c2ccccc21	0.4	0.8	20	1.3	58*	-0.51
CC(C)n1c(NCc2cc(Cl)ccc2O)nc2ccccc21	0.8	0.8	17	-0.62	17	-1
Cc1ccc(C(=O)NNC(=O)C2CCN(c3nccc(C)n3)CC2)cc1	0.5	0.9	10	0.15	50*	·
CCOC(=O)C1CCN(S(=O)(=O)c2ccc(OCC)cc2)CC1	1.1	0.1	94*	-0.059	-11	·
